Assay [1] can be described thus: Quantitative High-Throughput drug screen in 47 multiple myeloma cell lines against the NCATS MIPE library collection: JIM3_ECACC cell viability assay (AID 1918963; note: nearly all actives have a fitted effect of over 35% in size). Summed up:
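CellTiter-Glo luminescence (ATP) after 48 h compound exposure, 37C/5% CO2; 500 cells/well; MIPE 4.0 approved/investigational drugs pinned in; DMSO = 100%, media only = 0% viability.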

Assay [2] is described as follows: Quantitative High-Throughput drug screen in 47 multiple myeloma cell lines against the NCATS MIPE library collection: INA6_PLB cell viability assay (AID 1918965; note: nearly all actives have a fitted effect of over 55% in size). Summed up:
(§1)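 Myeloma cells (500 per well) were exposed to MIPE 4.0 compounds by pin transfer and incubated 48 hours at 37C, 5% CO2. Viability was read as ATP by CellTiter-Glo luminescence, normalised to DMSO (100%) and media-only (0%) wells.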

The nature of assay [3]: Quantitative High-Throughput drug screen in 47 multiple myeloma cell lines against the NCATS MIPE library collection: JJN3_DSMZ cell viability assay (AID 1918966; note: nearly all actives have a fitted effect of over 50% in size). Summed up: (§2)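 Steps: seed 500 cells per well; pin-transfer MIPE 4.0 library; incubate 48 h at 37C, 5% CO2, humidified; add CellTiter-Glo, 5 min room temperature; read luminescence.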
The nature of assay [4]: Quantitative High-Throughput drug screen in 47 multiple myeloma cell lines against the NCATS MIPE library collection: Karpas25_ECACC cell viability assay (AID 1918968; note: nearly all actives have a fitted effect of over 35% in size). Put shortly: as §2
A short description of assay [5]: Quantitative High-Throughput drug screen in 47 multiple myeloma cell lines against the NCATS MIPE library collection: KMS27_JCRB cell viability assay (AID 1918970). Note: nearly all actives have a fitted effect of over 30% in size. The conditions noted are these: KMS27 myeloma cells, CellTiter-Glo ATP viability, 48 h; viability (% of DMSO): at 45.8 µM (top of the series). Summed up:
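KMS27_JCRB myeloma cells, 500 per well, exposed 48 h at 37 C, 5% CO2 to MIPE 4.0 compounds. Viability from ATP by CellTiter-Glo luminescence, normalized to DMSO (100%) and medium-only (0%) wells.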

The nature of assay [6]: Quantitative High-Throughput drug screen in 47 multiple myeloma cell lines against the NCATS MIPE library collection: KMS12BM_JCRB cell viability assay (AID 1918971). Note: nearly all actives have a fitted effect of over 35% in size. Summed up:
as §2

The nature of assay [7]: Quantitative High-Throughput drug screen in 47 multiple myeloma cell lines against the NCATS MIPE library collection: KMS12PE_JCRB cell viability assay (AID 1918972). Note: nearly all actives have a fitted effect of over 30% in size. Put shortly: as §1
Assay [8] is described as follows: Quantitative High-Throughput drug screen in 47 multiple myeloma cell lines against the NCATS MIPE library collection: H1112_PLB cell viability assay (AID 1918967; note: nearly all actives have a fitted effect of over 30% in size). Summed up: as §2
Assay [9] in a line: Quantitative High-Throughput drug screen in 47 multiple myeloma cell lines against the NCATS MIPE library collection: JIM1_ECACC cell viability assay (AID 1918964). Put shortly: as §2

Structures are written as SMILES. Results filed as inconclusive are left out. Calls of active or inactive are those of the source. Calls come from the whole dose curve; as a rule, active = well fitted curve in the direction sought with a large enough effect; inconclusive = small, poorly fitted or top-dose-only effect, or another doubt; inactive = no such curve, though single readings can be large; an effect the other way counts as inactive or inconclusive.
Potency is the fitted concentration of half-maximal effect.

Take `N#CC(=C1Nc2ccccc2S1)c1ccnc(OCc2ccc(CN3CCOCC3)cc2)n1`: the Potency in assay [1] is 5.26 µM (active); in assay [2], 5.26 µM (active); in assay [3], 2.09 µM (active); in assay [4] it was 0.235 µM (active); in assay [5] it was 0.0264 µM (active); in assay [6] it was 26.4 µM (active). For the same molecule, the Potency in assay [7] is 0.059 µM (active).
Take `CCOc1ccccc1N=Nc1c(C)[nH]n(-c2nc(-c3ccccc3)cs2)c1=O`: the Potency entry in [1] and in assay [2] was “inactive” throughout. For the same molecule, the Potency is 10.5 µM (active) in [3]; 1.66 µM (active) in assay [4]; 9.35 µM (active) in assay [5]; 16.6 µM (active) in assay [6]; 18.7 µM (active) in [7].
In the case of `C[C@]12CC[C@@H]3c4ccc(O)cc4CC[C@H]3[C@H]1[C@@H](O)[C@@H](O)[C@H]2O`, the Potency entry in assay [1], in [2], in assay [8] and in assay [5] was “inactive” each time. Also, the Potency in assay [4] was 26.4 µM (active).
For `Cc1ccc(S(=O)(=O)OCC(=O)Nc2ccc(C(=O)O)c(O)c2)cc1`, the Potency in [1] is 23.5 µM (active); in assay [2] it was 13.2 µM (active); in assay [3], 16.6 µM (active); in assay [8], 20.9 µM (active); in [4], 20.9 µM (active).
For the molecule `Cc1cnc(-c2cc(N3CCN(C(=O)CCS(C)(=O)=O)CC3)ncc2Cl)c(C)c1`, the Potency result in assay [1], in [3] and in assay [8] was “inactive” each time. For the same molecule, in [2], the Potency was 18.7 µM (active).
As for `CCCCCCCCCCCCCCCC(=O)O[C@H]1[C@@H](O)[C@@H](O)[C@@H]([C@H](NC(=O)[C@@H]2C[C@@H](CCC)CN2C)[C@H](C)Cl)O[C@@H]1SC`, the Potency result in [1], in assay [9] and in [7] was “inactive” each time. For the same molecule, the Potency in assay [8] is 18.7 µM (active); in assay [5], 7.43 µM (active); in assay [6] it was 4.69 µM (active).
On to `COc1ccc2cc1Oc1ccc(cc1)C[C@H]1c3cc(c(OC)cc3CCN1C)Oc1c(OC)c(OC)cc3c1[C@H](C2)N(C)CC3`, for which the Potency was 18.7 µM (active) in assay [1]; 18.7 µM (active) in assay [2]; 20.9 µM (active) in assay [8]; 20.9 µM (active) in assay [4]; 3.72 µM (active) in [5]; 13.2 µM (active) in [6]. Also, in assay [7], the Potency is 4.69 µM (active).
For `CCNC(=O)Nc1ccc(Oc2ncnc(N)c2C=NOC)cc1Cl`, the Potency is 9.35 µM (active) in assay [1], 2.64 µM (active) in assay [9], 14.8 µM (active) in assay [6] and 2.96 µM (active) in [7]. For the same molecule, the Potency entry in assay [8] is “inactive”.
As to `CN(C)CCN(Cc1ccc(Cl)cc1)c1ccccn1`, the Potency entry in assay [1], in assay [3], in assay [5], in assay [6] and in assay [7] was “inactive” in each case. Further, the Potency in [2] was 20.9 µM (active); in [4] it was 11.8 µM (active).
`COc1cc2nc(-c3cc(F)ccc3O)nc(N[C@@H]3CNC[C@@H]3C(C)(C)O)c2cc1OC`: the Potency in assay [1] is 7.43 µM (active); in assay [2], 0.001 µM (active); in [3] it was 11.8 µM (active); in assay [8] it was 14.8 µM (active); in assay [4], 4.18 µM (active); in [5], 5.9 µM (active). The figures for the Potency in assay [6] and in assay [7] were 20.9 µM (active) and 8.33 µM (active), respectively.
For the molecule `C[C@H]1COC2=C1C(=O)C(=O)c1c2ccc2c1CCCC2(C)C`, the Potency in assay [1] is 23.5 µM (active); in assay [2], 14.8 µM (active); in assay [3] it was 18.7 µM (active); in [4], 4.69 µM (active); in assay [6], 18.7 µM (active).
`C[C@@]1(C(=O)Nc2ccc(F)nc2)CCCN1c1nc(Nc2cc(C3CC3)[nH]n2)c2cccn2n1`: the Potency in assay [1] is 0.0148 µM (active); in assay [2], 13.2 µM (active); in assay [3] it was 0.105 µM (active); in assay [4], 0.0332 µM (active); in assay [5] it was 0.0526 µM (active); in [6] it was 0.935 µM (active). Besides, in assay [7], the Potency was 0.166 µM (active).
Consider `C[C@@H](N)c1ccc(C(=O)Nc2ccnc3[nH]ccc23)cc1`, for which the Potency was 20.9 µM (active) in assay [1]; 20.9 µM (active) in assay [2]; 20.9 µM (active) in assay [3]; 23.5 µM (active) in assay [8]; 18.7 µM (active) in assay [5].
In the case of `CCC(=C(c1ccc(O)cc1)c1ccc(OCCNC)cc1)c1ccccc1`, the Potency was 20.9 µM (active) in assay [1]; 2.64 µM (active) in [2]; 18.7 µM (active) in [3]; 23.5 µM (active) in assay [8]; 18.7 µM (active) in [4]; 29.6 µM (active) in [6]. Further, the Potency in assay [7] was 23.5 µM (active).
In the case of `O=C(Nc1ccccc1)Nc1ccc(-c2ccc(C(=O)[C@H]3CCC[C@H]3C(=O)O)cc2)cc1`, the Potency entry in assay [1], in assay [2], in assay [8] and in [4] was “inactive” each time. The results for the Potency in assay [3] and in [5] were 3.72 µM (active) and 0.372 µM (active), respectively.
Regarding `Cc1nc(C(=O)NCC(=O)O)c(O)c2ccc(Oc3ccccc3)cc12`, the Potency entry in assay [1], in assay [2], in assay [8] and in [4] was “inactive” throughout.
For `COc1ccc(-c2nc3ccc(C4=NNC(=O)CC4C)cc3[nH]2)cc1` (stereo not drawn), the Potency entry in assay [1], in [9], in assay [3], in [6] and in [7] was “inactive” throughout.
Take `CC1C(=O)OC2C(O)C34C5CC(C(C)(C)C)C36C(OC(=O)C6O)OC4(C(=O)O5)C12O` (stereo not drawn): the Potency entry in assay [1], in assay [2], in assay [3], in assay [8], in [4] and in assay [5] was “inactive” in each case. Moreover, the Potency entry in assay [6] and in assay [7] was “inactive” in each case.
Consider `COc1cc(Nc2nc3ccccc3nc2NS(=O)(=O)c2ccc(NC(=O)c3ccc(C)c(OC)c3)cc2)cc(OC)c1`, for which the figures for the Potency in assay [1] and in [2] were 13.2 µM (active) and 16.6 µM (active), respectively.
For `O=C(CC12CC3CC(CC(C3)C1)C2)Nc1cccc2nc(NCCNCCO)ccc12`, the Potency in assay [1] was 9.35 µM (active); in [2] it was 9.35 µM (active); in assay [3], 9.35 µM (active); in assay [8], 7.43 µM (active); in assay [4] it was 5.9 µM (active); in [5] it was 18.7 µM (active). Also, the values for the Potency in assay [6] and in [7] were 18.7 µM (active) and 9.35 µM (active), respectively.
